# Measured values from PubChem BioAssay AID686979 (National Center for Advancing Translational Sciences (NCATS), 2013).
# Out of some 420,000 compounds screened, about 50,000 (12%) were called active. About 26% were inconclusive and are not listed. The entries come from a sample that favours actives as a whole. Unmarked numbers belong to inactive results. Calls follow the shape of the dose curve; as a rule, active = well fitted inhibition curve with a large enough effect; inconclusive = small, poorly fitted or top-dose-only effect; inactive = flat fitted curve, though single readings scatter.
# Test: qHTS for Inhibitors of human tyrosyl-DNA phosphodiesterase 1 (TDP1): qHTS in cells in presence of CPT; also: nearly all actives have a fitted effect of over 55% in size
# Details: chicken DT40 Tdp1-/-;hTDP1 cells + 20 nM CPT, ATP luminescence, 48 h; series mostly up to 46.2 µM; activity change, negative = growth inhibition: at the top concentration
# Method in brief: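 Cell growth measured by CellTiter-Glo luminescence after a minimum 48 h, 37 C compound exposure with 20 nM CPT in Tdp1-knockout DT40 cells stably expressing hTDP1, seeded 400/well; qHTS titration format.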
# % is scaled to controls: 0 for no effect and ±100 for the full control effect; potency is read from the fitted curve at half-maximal effect.
SMILES,"activity change, negative = growth inhibition [%]",Potency
CCCn1c(N)c(C(=O)CSc2nnc3n2CCCCC3)c(=O)[nH]c1=O,-2.04,
CCOC(=O)c1c(N)n(-c2cccc(C)c2C)c2nc3ccccc3nc12,3.51,
CCOC(=O)c1ccc(-c2ccc(/C=C(\C#N)C(=O)Nc3ccc(C)cc3)o2)cc1,,9.2 µM (active)
Cc1noc(C)c1CCC(=O)N1CCCC(CO)(Cc2ccccc2)C1 (stereo not given),-17.9,
CCOCCCN1C(=O)CN(C2CCCCC2)C(=O)C1c1ccc(OCC)c(OC)c1 (stereo not given),-15.8,
Cc1cccc(NC(=O)c2cccnc2Cl)n1,5.42,
C=CCn1c(COc2cccc3cccnc23)nnc1SCC(=O)OC,-14.3,
CC(C)N1C(=O)c2ccccc2NC(=O)C1C(=O)NCc1cccs1 (stereo not given),-29.6,
Cn1c(=O)nc2n(-c3ccc(Br)cc3)c3cccc(Cl)c3cc-2c1=O,5.86,
CN1CCN(c2ccc(S(=O)(=O)N3CCOCC3)cc2NC(=O)CCc2ccccc2)CC1,0.451,
O=C(COC(=O)c1ccc([N+](=O)[O-])cc1Cl)NC(=O)c1ccccc1,1.48,
CC(=O)c1c(-c2ccccc2)c2ccccc2[nH]c1=O,14.5,
Cc1ccc(Cn2c(C)c(C(=O)NCc3ccccc3C(F)(F)F)sc2=O)cc1,-25.2,
Cc1cc(=O)[nH]c(SCc2ccc(Cl)cc2)n1,-0.663,
COc1c(C)cccc1C(=O)Nc1cc(Cl)ccc1N1CCOCC1,-11.3,
CC(C)NC(=O)N1CCN(c2ccncc2S(=O)(=O)N2CCCCC2)CC1,2.06,
CSc1ccc(/C=N\NC(=O)CC(=O)NC(C)C)cc1,-1.78,
CCN(CC)S(=O)(=O)c1cccc(C(=O)Nc2ccccc2)c1,,20.6 µM (active)
COc1ccc(OCC(=O)Nc2nnc(-c3ccco3)s2)cc1,14.6,
O/N=C(\C[n+]1ccccc1)c1ccc(Br)cc1,-2.78,
CS(=O)(=O)Nc1cccc(C2=NN(S(=O)(=O)c3ccccc3)C(c3cccs3)C2)c1 (stereo not given),-5.61,
O=C1CCN(CCCc2ccccc2)CCN1CCO,3.81,

SMILES,"activity change, negative = growth inhibition [%]",Potency
Cn1c(SCC(=O)Nc2ccc(N3CCOCC3)cc2)nnc1C(F)(F)F,-0.589,
CS(=O)(=O)Nc1ccc(C2=NN(S(C)(=O)=O)C(c3cccs3)C2)cc1 (stereo not given),-4.9,
COc1ccccc1NC(=O)CCN1CCN(c2ccc(Cl)cc2)CC1,,14.6 µM (active)
COc1cccc(OC)c1CN(C)C(=O)c1cnccc1C(F)(F)F,6.45,
C[C@H](NC(=O)c1nc[nH]c1C(=O)NCC(=O)OC(C)(C)C)c1ccccc1,19.7,
Cc1nc(N)c(Br)c(C)c1Br,-6.26,
O=C(Nc1ccc(NC(=O)c2ccco2)c(Cl)c1)c1cccc([N+](=O)[O-])c1,-7.2,
O=C(Nc1ccncc1)c1ccccc1[N+](=O)[O-],-26.9,
COc1ccc(-c2cc(-c3nc(-c4cc(OC)c(OC)c(OC)c4)no3)[nH]n2)c(OC)c1,,20.6 µM (active)
COc1ccc(NC(=O)CN(C)C(=O)/C=C/c2cn(Cc3ccccc3)nc2-c2cccnc2)cc1,-17.9,
CC(C)Oc1ccc(/C=C(\NC(=O)/C=C/c2ccco2)C(=O)NCCc2nc3ccccc3[nH]2)cc1,,18.4 µM (active)
CCCNC(=O)C(=O)Nc1cc2c3c(c1)CCC(=O)N3CCC2,-0.193,
COc1cc(NC(=S)N2CCCC(C)C2)c(OC)cc1Cl (stereo not given),0.248,
CC(C)(C)C1CCC(NC(=O)c2cnn3c2NC(=C2CC2)C=C3C(F)F)CC1 (stereo not given),,10 µM (active)
CCn1c(SCc2ccccc2)nc2c(c1=O)SCC2,-21.4,
Cc1nc2cc(NCc3cccs3)ccc2n1C,-4.67,
NS(=O)(=O)c1cccc(NC(=O)CC23CC4CC(CC(Br)(C4)C2)C3)c1,-5.01,
CC(Cc1cccs1)N(Cc1ccc(Cl)cc1)C(=O)c1ccncc1 (stereo not given),-18.9,
COc1ccc2nc(C)cc(Nc3cccc(C(=O)O)c3)c2c1,-14,
Nc1cc(N)nc(SCc2cccc(F)c2)n1,1.43,
CCOc1ccc(NS(=O)(=O)c2ccc(OCC(=O)NCCCOC)cc2)cc1,-7.83,
Cc1cc(NC(=O)CS(=O)(=O)c2cn(C)c3ccccc23)no1,-8.42,

SMILES,"activity change, negative = growth inhibition [%]",Potency
COCCCNC(=O)CCc1nc2cccnc2n1Cc1ccc(OC)cc1,-3.73,
Cc1ccc(NC(=O)[C@H](Cc2ccccc2)NC(=O)CC[C@H]2O[C@@H](n3ccc(=O)[nH]c3=O)[C@H](O)[C@@H]2O)cc1C,-6.82,
CN(C)c1nc(NN)nc(Nc2ccc(F)cc2)n1,-9.38,
CC1=C(C(=O)OCc2ccc(C)cc2)C(c2ccccc2Cl)CC(=O)N1 (stereo not given),,13 µM (active)
CN(CC(=O)Nc1ccccc1F)CC(=O)Nc1ccccc1Br,-2.65,
COc1ccc(S(=O)(=O)N2CCC(C(=O)NCCC(=O)Nc3ccccc3OC)CC2)cc1,-19,
COc1ccccc1N1CCN(C(=O)c2cc(=O)c3cc(C)cc(C)c3o2)CC1,,0.0052 µM (active)
Cc1ccc(OCCCC(=O)Nc2ccc(S(=O)(=O)Nc3cc(C)nc(C)n3)cc2)cc1,-3.04,
COc1ccccc1C(=O)NCCC(=O)NN1C(=O)NC2(CCCCC2)C1=O,0.64,
Cc1ccc(CN2CCN(Cc3cccc(C)n3)CC2CCO)cc1 (stereo not given),21.1,
COc1ccc(CN2CCCC(C(=O)N3CCCCC3)C2)cc1 (stereo not given),0.895,
COc1ccc(C(=O)C2CCCN(S(=O)(=O)c3cccc(C)c3)C2)c(C)c1 (stereo not given),,16.4 µM (active)
C#CCNC(=O)C[C@@H]1C[C@@]2(C(=O)OCC)CCCC=C2N(Cc2ccco2)C1=O,-5.49,
COc1cccc(COC(=O)C2CCN(S(=O)(=O)c3ccc(Cl)cc3)CC2)c1OC,-13.8,
CCC(C)N1CC(=O)N2Cc3[nH]c4ccccc4c3C[C@H]2C1=O (stereo not given in full),-2.41,
COc1ccccc1CCNC(=O)c1cnccn1,-5.44,
CC(=O)c1cc(C#N)c(SCC(=O)C(C)(C)C)nc1C,,2.82 µM (active)
COCCn1c(CCC(=O)Nc2cc(C)ccc2C)nc2cccnc21,-9.25,
C=CCCC(=O)N1C[C@H]2CON(C)[C@H]2C[C@H]1c1cccc(Nc2ccccc2)c1,-9.96,
O=C(Nn1c(-c2ccccc2)nc2ccccc2c1=O)c1ccc([N+](=O)[O-])cc1,-5.8,
CCC(=O)Nc1c(C(=O)N2CCN(c3ccc(F)cc3)CC2)oc2ccccc12,,13 µM (active)
